Assay results published in PubChem BioAssay.
Results with a measured potency or affinity are listed apart. Calls of active or inactive are those of the source. Unless noted, cut-off not given; nearly all actives show IC50 up to about 0.98 µM.

Target: Calcium-dependent protein kinase 1 (Plasmodium falciparum (isolate 3D7)) (UniProt P62344)
Assay: PfCDPK1 kinase inhibitors, biochemical, TCAMS library (AID 1159585);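 further: inhibitors leave more ATP so luminescence rises with inhibition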
Conditions: recombinant PfCDPK1, Kinase-Glo ATP depletion luminescence

Sequence of Calcium-dependent protein kinase 1 (Plasmodium falciparum (isolate 3D7)) (P62344 whole entry, looked up): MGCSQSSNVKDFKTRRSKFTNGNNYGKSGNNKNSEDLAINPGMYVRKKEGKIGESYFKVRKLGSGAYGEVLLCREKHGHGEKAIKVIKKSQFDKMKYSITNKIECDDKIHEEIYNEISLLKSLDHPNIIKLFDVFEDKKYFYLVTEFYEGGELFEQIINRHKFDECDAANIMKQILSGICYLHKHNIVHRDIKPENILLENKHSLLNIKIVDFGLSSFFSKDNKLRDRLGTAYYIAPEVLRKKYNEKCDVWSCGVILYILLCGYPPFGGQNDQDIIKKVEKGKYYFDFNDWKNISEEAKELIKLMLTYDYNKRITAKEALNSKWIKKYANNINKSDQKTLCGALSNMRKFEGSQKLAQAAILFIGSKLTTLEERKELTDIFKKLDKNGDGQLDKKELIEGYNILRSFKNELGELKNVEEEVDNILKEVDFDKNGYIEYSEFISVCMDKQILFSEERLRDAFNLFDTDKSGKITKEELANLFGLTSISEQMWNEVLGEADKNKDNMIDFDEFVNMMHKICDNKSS

outcome, inactive:
Cc1cccc2[nH]c(-c3cccc(-c4ccc(NC(=O)Cc5cnc[nH]5)cc4)c3)nc12
Fc1ccc(-c2nc(NCc3cccc(C(F)(F)F)c3)nn2-c2cccc(C(F)(F)F)c2)cc1C(F)(F)F
Cc1cnc(NC(=O)c2cn(-c3ccccc3)nc2-c2cccs2)s1
CCN(CC)CCNC(=O)c1ccc(NC(=O)c2oc3c(Cl)cccc3c2C)cc1
COc1ccc(C=C2SC(=O)NC2=Nc2ccccc2)c(OC)c1
Cc1cc(N[C@@H](Cc2ccccc2)C(=O)NCCc2ccccc2)nc(NCc2ccccc2C)n1
COc1cc(CNCCCCCCNCc2cc(OC)cc3ccccc23)c2ccccc2c1
COc1cc(NC(=O)c2c(-c3c(Cl)cccc3Cl)noc2C)c(OC)cc1Cl
CN1CCN(CC2(Nc3nccc(NCc4ccc(Cl)cc4Cl)n3)CCCCC2)CC1
CN(C)CCCNCCS(=O)(=O)c1cccc(Nc2ccc(-c3cccc(N(C)C)c3)cn2)c1
COc1cc(SC)c(Br)cc1-c1nc2ccncc2[nH]1
Cc1cc(N2CCN(C3CCCCC3)CC2)nc2cccc(O)c12
CCCCCCn1c(Sc2ccc(C#N)c([N+](=O)[O-])c2)nnc1-c1ccc(OC)cc1
Cc1cc(N[C@@H](Cc2ccccc2)C(=O)NCc2cccs2)nc(NCCOc2ccccc2)n1
C(=N\Nc1nccc2sc(-c3cccnc3)cc12)/c1ccncc1
CCOC(=O)C(CO)NC(=O)c1ccc([N+](=O)[O-])o1 (stereo not given)
COc1ccc2nccc([C@@H](O)CN3CCC(NC(=O)c4cc5ccccc5[nH]4)CC3)c2c1
COc1ccc(-c2cccc(NC(=O)c3ccc(C#N)cc3)c2)cc1CN1CCCN(C)CC1
Cc1nccc2c(NC(=O)N[C@@H]3CCN(c4ncc(C(F)(F)F)cc4Br)C3)cccc12
CN(C)CCOC(=O)C1(O)CCC2CC1C2(C)C (stereo not given)
c1cncc(CCNCc2ccc(-c3cccc(-c4nc5ccccc5[nH]4)c3)cc2)c1
O=C(Cn1c(=O)cnc2ccccc21)Nc1cccc(C(=O)Nc2cccc(C(F)(F)F)c2)c1
COc1cc(Nc2nccc(N3CCC(NC(=O)c4cc5ccccc5s4)C3)n2)cc(OC)c1OC (stereo not given)
COc1ccc2ncc(C#N)c(CCN3CCC(NCc4ccc5c(c4)OCCO5)CC3)c2c1
COc1ccc(-c2cncc3ccc(C(=O)NCc4ccncc4)nc23)cc1
CC(C)(C)c1ccc(-c2ccccc2CNC(=O)c2cccc(O)c2)cc1
COc1ccc2nccc([C@@H](O)CN3CCC(NCc4cc5cc([N+](=O)[O-])ccc5[nH]4)CC3)c2c1
COc1ccc(C=NNc2cc(C)nc3ccccc23)cc1OC
Cc1cc(C(=O)NCc2ccc(-c3c(C)noc3C)cc2)n(-c2ccc(Cl)cc2)n1
O=C(Nc1cccc(CN2CCCN(Cc3ccc(O)cc3)CC2)c1)c1ccc(-c2ccccc2)cc1
CC(Cc1ccc(OCCN2CCN(c3cccc(C(F)(F)F)c3)CC2)cc1)NCC(O)c1cccc(C(F)(F)F)c1 (stereo not given)
COC(=O)C(=C(C)C)N1C(=O)[C@@H](NC(=O)OCc2ccccc2)[C@H]1SS[C@@H]1[C@H](NC(=O)OCc2ccccc2)C(=O)N1C(C(=O)OC)=C(C)C
CNCCNCc1ccc(-c2ccc(-c3nc4ccc(F)cc4[nH]3)cc2)cc1
COCc1nc(N)nc(N)c1-c1ccc(Cl)c(Cl)c1
O=C(/C=C/c1ccc(Cl)c(Cl)c1)NC1CCC(CN2CCC(c3cc4ccccc4[nH]3)CC2)CC1 (stereo not given)
CC(C)C1=CC(=NOS(=O)(=O)c2ccccc2)C=C(C(C)C)C1=O
c1ccc(-c2ccc(-c3csc(Nc4ccncc4)n3)cc2)cc1
O=C(Cc1ccc([N+](=O)[O-])cc1)N1CCc2cc3nccc(N4CCN5CCC[C@H]5C4)c3cc21
CC[C@H]1CN(CCCC(=O)c2ccccc2)CC[C@H]1CCCc1ccnc2ccc(OC(=O)c3ccccc3)cc12
Cn1cncc1-c1ccc2ncnc(Nc3ccc(OCc4ccccc4)cc3)c2c1

Target: Plasmodium falciparum protein kinase 6 (PK6, PF3D7_1337100) (UniProt Q8IDW1)
Assay: PfPK6 kinase inhibitors, biochemical, TCAMS library (AID 1159586; call rule not given here)
Conditions: recombinant PfPK6, Kinase-Glo ATP depletion luminescence

Sequence of Plasmodium falciparum protein kinase 6 (PK6, PF3D7_1337100) (Q8IDW1 1-305): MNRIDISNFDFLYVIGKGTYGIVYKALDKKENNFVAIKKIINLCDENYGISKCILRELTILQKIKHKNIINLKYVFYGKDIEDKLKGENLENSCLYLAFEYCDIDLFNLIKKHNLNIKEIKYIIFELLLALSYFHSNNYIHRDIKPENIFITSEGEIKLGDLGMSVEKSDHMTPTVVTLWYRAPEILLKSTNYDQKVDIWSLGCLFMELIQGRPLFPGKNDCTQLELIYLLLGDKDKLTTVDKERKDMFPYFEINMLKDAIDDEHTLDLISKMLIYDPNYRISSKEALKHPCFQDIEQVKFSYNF

outcome, inactive:
Cc1cccc2[nH]c(-c3cccc(-c4ccc(NC(=O)Cc5cnc[nH]5)cc4)c3)nc12
Fc1ccc(-c2nc(NCc3cccc(C(F)(F)F)c3)nn2-c2cccc(C(F)(F)F)c2)cc1C(F)(F)F
Cc1cnc(NC(=O)c2cn(-c3ccccc3)nc2-c2cccs2)s1
CCN(CC)CCNC(=O)c1ccc(NC(=O)c2oc3c(Cl)cccc3c2C)cc1
COc1ccc(C=C2SC(=O)NC2=Nc2ccccc2)c(OC)c1
Cc1cc(N[C@@H](Cc2ccccc2)C(=O)NCCc2ccccc2)nc(NCc2ccccc2C)n1
COc1cc(CNCCCCCCNCc2cc(OC)cc3ccccc23)c2ccccc2c1
COc1cc(NC(=O)c2c(-c3c(Cl)cccc3Cl)noc2C)c(OC)cc1Cl
CN1CCN(CC2(Nc3nccc(NCc4ccc(Cl)cc4Cl)n3)CCCCC2)CC1
CN(C)CCCNCCS(=O)(=O)c1cccc(Nc2ccc(-c3cccc(N(C)C)c3)cn2)c1
COc1cc(SC)c(Br)cc1-c1nc2ccncc2[nH]1
Cc1cc(N2CCN(C3CCCCC3)CC2)nc2cccc(O)c12
CCCCCCn1c(Sc2ccc(C#N)c([N+](=O)[O-])c2)nnc1-c1ccc(OC)cc1
Cc1cc(N[C@@H](Cc2ccccc2)C(=O)NCc2cccs2)nc(NCCOc2ccccc2)n1
C(=N\Nc1nccc2sc(-c3cccnc3)cc12)/c1ccncc1
CCOC(=O)C(CO)NC(=O)c1ccc([N+](=O)[O-])o1 (stereo not given)
COc1ccc2nccc([C@@H](O)CN3CCC(NC(=O)c4cc5ccccc5[nH]4)CC3)c2c1
COc1ccc(-c2cccc(NC(=O)c3ccc(C#N)cc3)c2)cc1CN1CCCN(C)CC1
Cc1nccc2c(NC(=O)N[C@@H]3CCN(c4ncc(C(F)(F)F)cc4Br)C3)cccc12
CN(C)CCOC(=O)C1(O)CCC2CC1C2(C)C (stereo not given)
c1cncc(CCNCc2ccc(-c3cccc(-c4nc5ccccc5[nH]4)c3)cc2)c1
O=C(Cn1c(=O)cnc2ccccc21)Nc1cccc(C(=O)Nc2cccc(C(F)(F)F)c2)c1
COc1cc(Nc2nccc(N3CCC(NC(=O)c4cc5ccccc5s4)C3)n2)cc(OC)c1OC (stereo not given)
COc1ccc2ncc(C#N)c(CCN3CCC(NCc4ccc5c(c4)OCCO5)CC3)c2c1
COc1ccc(-c2cncc3ccc(C(=O)NCc4ccncc4)nc23)cc1
CC(C)(C)c1ccc(-c2ccccc2CNC(=O)c2cccc(O)c2)cc1
COc1ccc2nccc([C@@H](O)CN3CCC(NCc4cc5cc([N+](=O)[O-])ccc5[nH]4)CC3)c2c1
COc1ccc(C=NNc2cc(C)nc3ccccc23)cc1OC
Cc1cc(C(=O)NCc2ccc(-c3c(C)noc3C)cc2)n(-c2ccc(Cl)cc2)n1
O=C(Nc1cccc(CN2CCCN(Cc3ccc(O)cc3)CC2)c1)c1ccc(-c2ccccc2)cc1
CC(Cc1ccc(OCCN2CCN(c3cccc(C(F)(F)F)c3)CC2)cc1)NCC(O)c1cccc(C(F)(F)F)c1 (stereo not given)
COC(=O)C(=C(C)C)N1C(=O)[C@@H](NC(=O)OCc2ccccc2)[C@H]1SS[C@@H]1[C@H](NC(=O)OCc2ccccc2)C(=O)N1C(C(=O)OC)=C(C)C
CNCCNCc1ccc(-c2ccc(-c3nc4ccc(F)cc4[nH]3)cc2)cc1
COCc1nc(N)nc(N)c1-c1ccc(Cl)c(Cl)c1
O=C(/C=C/c1ccc(Cl)c(Cl)c1)NC1CCC(CN2CCC(c3cc4ccccc4[nH]3)CC2)CC1 (stereo not given)
CC(C)C1=CC(=NOS(=O)(=O)c2ccccc2)C=C(C(C)C)C1=O
c1ccc(-c2ccc(-c3csc(Nc4ccncc4)n3)cc2)cc1
O=C(Cc1ccc([N+](=O)[O-])cc1)N1CCc2cc3nccc(N4CCN5CCC[C@H]5C4)c3cc21
CC[C@H]1CN(CCCC(=O)c2ccccc2)CC[C@H]1CCCc1ccnc2ccc(OC(=O)c3ccccc3)cc12
Cn1cncc1-c1ccc2ncnc(Nc3ccc(OCc4ccccc4)cc3)c2c1
